Measured values as given in PubChem BioAssay (Tox21).
Records with an inconclusive call do not appear. The source made the active and inactive calls. Unless noted, calls follow the shape of the dose curve; as a rule, active = well fitted curve in the direction sought with a large enough effect in the repeat runs; inconclusive = weak or mixed curves; inactive = no such curve, though single readings can be large; an effect the other way counts as inactive or inconclusive.

Columns and labels:
[1] = qHTS assay to identify small molecule antagonists of the estrogen related receptor (ERR) signaling pathway from Tox21 library - cell viability counter screen (AID 1224834); also: nearly all actives have a fitted effect of over 30% in size
Method in brief: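 Compounds in DMSO were pinned onto ERR cells that had been incubated for 6 h, and the plates were held at 37 C for 17.5 h. CellTiter-Fluor reagent was then added and fluorescence was measured after 30 min.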

[2] = biological target: Luciferin 4-monooxygenase (Photinus pyralis) (UniProt P08659); assay: qHTS assay to identify small molecule inhibitors of firefly luciferase (AID 1224835); also: nearly all actives have a fitted effect of over 25% in size; also: potency is read from the fitted curve at half-maximal effect
Luciferin 4-monooxygenase (Photinus pyralis), sequence (P08659 whole entry, looked up): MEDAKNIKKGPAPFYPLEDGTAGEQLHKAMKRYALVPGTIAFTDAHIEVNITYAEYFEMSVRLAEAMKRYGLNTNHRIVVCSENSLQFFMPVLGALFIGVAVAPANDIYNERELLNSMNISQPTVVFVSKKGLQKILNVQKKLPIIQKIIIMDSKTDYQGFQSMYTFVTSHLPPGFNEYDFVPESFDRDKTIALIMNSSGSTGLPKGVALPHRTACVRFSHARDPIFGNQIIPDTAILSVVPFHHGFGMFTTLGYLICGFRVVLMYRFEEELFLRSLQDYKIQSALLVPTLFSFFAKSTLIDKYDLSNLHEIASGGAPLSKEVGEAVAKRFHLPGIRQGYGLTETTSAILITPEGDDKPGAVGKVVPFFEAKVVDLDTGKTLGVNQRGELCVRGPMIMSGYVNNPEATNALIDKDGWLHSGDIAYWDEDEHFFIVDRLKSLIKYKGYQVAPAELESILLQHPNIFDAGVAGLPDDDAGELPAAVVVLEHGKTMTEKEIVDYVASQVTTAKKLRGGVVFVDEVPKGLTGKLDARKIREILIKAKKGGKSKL
Method in brief: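 Quantitative HTS format; KM concentrations of both substrates. Purified P. pyralis FLuc activity quantified from luminescence images.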

[3] = qHTS assay to identify small molecule agonists of the constitutive androstane receptor (CAR) signaling pathway - cell viability counter screen (AID 1224836); also: nearly all actives have a fitted effect of over 45% in size
Method in brief: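 Double-stable HepG2 hepatoma cells (hCAR plus CYP2B6-2.2kb) are treated for 23 h at 37 C with test compounds in 15-point concentration series. PK11195 at 0.75 uM final is co-added. Cell viability is quantified by CellTiter-Fluor.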

[4] = qHTS assay to identify small molecule antagonists of the constitutive androstane receptor (CAR) signaling pathway - cell viability counter screen (AID 1224837); also: nearly all actives have a fitted effect of over 45% in size
Method in brief: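 Cells are seeded, rested 4 hr at 37 C/5% CO2, dosed with compound (15-point series) and 50 nM CITCO, incubated a further 23 hr, and then CellTiter-Fluor reagent is added before fluorescence is read. The line is HepG2 with stable hCAR and CYP2B6-2.2kb.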

[5] = biological target: Nuclear receptor subfamily 1 group I member 3 (Homo sapiens) (UniProt Q14994); assay: qHTS assay to identify small molecule antagonists of the constitutive androstane receptor (CAR) signaling pathway (AID 1224838);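 also: HepG2 cells stably expressing hCAR with CYP2B6 luciferase reporter stimulated by CITCO; nearly all actives have a fitted effect of over 40% in size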
Nuclear receptor subfamily 1 group I member 3 (Homo sapiens), sequence (Q14994 whole entry, looked up): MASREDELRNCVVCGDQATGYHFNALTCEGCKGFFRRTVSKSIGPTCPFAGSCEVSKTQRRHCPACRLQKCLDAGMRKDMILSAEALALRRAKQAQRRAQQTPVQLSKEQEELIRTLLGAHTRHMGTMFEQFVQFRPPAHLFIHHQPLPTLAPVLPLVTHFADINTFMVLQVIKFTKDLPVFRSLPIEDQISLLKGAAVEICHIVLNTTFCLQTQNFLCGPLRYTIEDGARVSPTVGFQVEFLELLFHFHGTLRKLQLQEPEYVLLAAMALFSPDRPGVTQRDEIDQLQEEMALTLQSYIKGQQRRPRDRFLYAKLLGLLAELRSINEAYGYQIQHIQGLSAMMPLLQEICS
Method in brief: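 Luminescence from a CYP2B6-2.2kb promoter reporter in hCAR-expressing HepG2 cells reflects CAR signaling. Cells received compounds at 15 concentrations and 50 nM CITCO (final), then incubated 24 h at 37 C/5% CO2.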

[6] = biological target: Nuclear receptor subfamily 1 group I member 3 (Homo sapiens) (UniProt Q14994); assay: qHTS assay to identify small molecule agonists of the constitutive androstane receptor (CAR) signaling pathway (AID 1224839); also: nearly all actives have a fitted effect of over 15% in size; also: potency is read from the fitted curve at half-maximal effect;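 as to activation: HepG2 cells stably carrying human CAR and a CYP2B6 luciferase reporter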
Method in brief: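 Readout: firefly luciferase luminescence via ONE-Glo. System: HepG2 double-stable for hCAR and CYP2B6-2.2kb. Conditions: 15-point compound titration, PK11195 at 0.75 uM final, 24 h incubation.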

[7] = qHTS assay to identify small molecule antagonists of the estrogen related receptor signaling pathway with the pleiotropic PPARgamma coactivator (PGC) from Tox21 10K library - cell viability counter screen (AID 1224840; active = well fitted cell-killing curve with a large enough effect in the repeat runs, not every such curve was filed as active; also: nearly all actives have a fitted effect of over 40% in size)
Method in brief: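 Cell viability is measured by CellTiter-Fluor fluorescence in PGC/ERR cells that receive compounds after a 6-hour attachment period and are then incubated 17.5 hours at 37 C.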

[8] = biological target: Thyrotropin receptor (Homo sapiens) (UniProt P16473); assay: qHTS assay to identify small molecule agonists of the thyroid stimulating hormone receptor (TSHR) signaling pathway (AID 1224843; calls by dose curve; also: nearly all actives have a fitted effect of over 45% in size)
Thyrotropin receptor (Homo sapiens), sequence (P16473 whole entry, looked up): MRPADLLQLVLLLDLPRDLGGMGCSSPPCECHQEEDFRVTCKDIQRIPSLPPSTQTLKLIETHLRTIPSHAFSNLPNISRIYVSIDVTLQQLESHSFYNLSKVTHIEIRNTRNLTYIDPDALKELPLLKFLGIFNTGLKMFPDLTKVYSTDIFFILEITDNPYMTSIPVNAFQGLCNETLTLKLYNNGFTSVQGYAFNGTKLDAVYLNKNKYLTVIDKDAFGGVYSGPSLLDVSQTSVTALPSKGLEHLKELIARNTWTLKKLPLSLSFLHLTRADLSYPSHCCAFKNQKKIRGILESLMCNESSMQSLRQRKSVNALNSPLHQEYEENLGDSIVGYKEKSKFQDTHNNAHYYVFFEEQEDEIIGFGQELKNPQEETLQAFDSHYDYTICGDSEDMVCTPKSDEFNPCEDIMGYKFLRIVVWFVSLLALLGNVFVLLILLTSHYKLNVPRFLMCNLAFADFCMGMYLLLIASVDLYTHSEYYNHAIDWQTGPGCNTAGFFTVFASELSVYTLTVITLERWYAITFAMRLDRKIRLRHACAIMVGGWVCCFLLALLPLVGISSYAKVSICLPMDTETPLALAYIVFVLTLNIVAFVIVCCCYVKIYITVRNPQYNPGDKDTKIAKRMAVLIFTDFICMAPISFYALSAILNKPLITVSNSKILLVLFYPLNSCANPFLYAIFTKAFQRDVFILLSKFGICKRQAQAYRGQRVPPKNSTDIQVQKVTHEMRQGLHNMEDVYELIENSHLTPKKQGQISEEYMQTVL
Method in brief: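 Using 15 concentrations per compound in triplicate, cAMP production was monitored in TSHR-HEK293 cells after 30 min compound incubation at RT; HTRF reagents followed, with fluorescence intensity recorded after 1 h.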

[9] = qHTS assay to identify small molecule agonists of the hypoxia (HIF-1) signaling pathway - cell viability counter screen (AID 1224844; calls by dose curve; also: nearly all actives have a fitted effect of over 50% in size)
Method in brief: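 Viability counter screen: HRE-bla ME-180 cells plated 5 hrs before compound addition, treated 17 hrs at 37C and 5% CO2, then CellTiter-Glo added after the FRET reporter read; luminescence after 30 min.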

[10] = qHTS assay to identify small molecule agonists of H2AX (AID 1224845; active = well fitted activation curve with a large enough effect in the signal ratio in the repeat runs, not every such curve was filed as active; the % refers to the signal ratio)
Method in brief: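 Wild-type CHO-K1 cells plated overnight, then exposed 3 hr at 37C to compounds at 15 concentrations (0.76% DMSO). Lysed, then HTRF anti-pH2AX(S139)-cryptate/anti-H2AX-d2 detection after 24 hr at room temperature; emissions 665 and 620 nm.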

[11] = qHTS assay to identify small molecule agonists of H2AX - cell viability counter screen (AID 1224847; calls by dose curve; also: top concentration of the series differs between compounds; nearly all actives have a fitted effect of over 30% in size)
Method in brief: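 For this counter screen, overnight-attached CHO-K1 cells received test compounds (15 concentrations, 0.76% DMSO final); 3 hr later at 37C, CellTiter-Glo reagent was added and luminescence recorded after 30 min at room temperature.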

[12] = qHTS RealTime-Glo MT Cell Viability Assay in HepG2 cells - 24 hour (AID 1224867); also: nearly all actives have a fitted effect of over 50% in size
Method in brief: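 HepG2 suspension premixed with RealTime-Glo reagents is plated at 600 cells per well and left 5 h at 37 C/5% CO2. Compounds in DMSO then go in, and bioluminescence reflecting viable cell number is recorded over 40 h.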

[13] = qHTS RealTime-Glo MT Cell Viability Assay in HEK293 cells - 32 hour (AID 1224868); also: top concentration of the series differs between compounds; nearly all actives have a fitted effect of over 50% in size
Method in brief: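 Reads taken at 0, 8, 16, 24, 32 and 40 h from the same wells. HEK293 cells (600/well) carried RealTime-Glo reagents from seeding, with compound added after a 5 h settle at 37 C.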

[14] = A CellTox Green Cytotoxicity Assay to monitor cytotoxicity in HEK293 cells - 0 hour (AID 1224869); also: nearly all actives have a fitted effect of over 50% in size
Method in brief: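 Dead-cell fluorescence measured kinetically: asymmetric cyanine dye, HEK293, 600 cells/well, 5 h settle, 23 nL cpd/DMSO, 37 C, reads 0–40 h every 8 h.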

[15] = qHTS assay to identify small molecule agonists of the hypoxia (HIF-1) signaling pathway (AID 1224846; active = well fitted activation curve with a large enough effect in the signal ratio in the repeat runs, not every such curve was filed as active; the % refers to the signal ratio)
Method in brief: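 Agonist mode reporter screen. ME-180 cells stably expressing bla under HRE control received test compounds in DMSO for 17 hrs (37C, 5% CO2), and beta-lactamase activity was then detected with the CCF4-AM FRET substrate.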

[16] = qHTS assay to identify small molecule antagonists of the estrogen related receptor signaling pathway with the pleiotropic PPARgamma coactivator (PGC) from Tox21 10K library (AID 1224841; call rule not given here)
Method in brief: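 Cells stably carrying the PGC/ERR reporter, seeded at 2,000 per well, received pin-transferred compounds 6 h post-plating. Exposure lasted 18 h at 37 C. Signal: One-Glo luminescence.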

[17] = qHTS assay to identify small molecule agonists of the estrogen related receptor signaling pathway with the pleiotropic PPARgamma coactivator (PGC) from Tox21 10K library (AID 1224842); also: nearly all actives have a fitted effect of over 15% in size
Method in brief: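 PGC/ERR reporter cells (NTP line) were seeded 2,000 per well, rested 6 h at 37 C/5% CO2, then pin-dosed with compounds in DMSO for 18 h at 37 C; luciferase read by One-Glo luminescence after 30 min at room temperature.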

[18] = qHTS assay to identify small molecule antagonists of the estrogen related receptor (ERR) signaling pathway from Tox21 library (AID 1224848); also: nearly all actives have a fitted effect of over 50% in size
Method in brief: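 Tox21 10K compounds in DMSO tested for ERR pathway antagonism in NTP's ERR cell line; 18 h, 37 C exposure; ONE-Glo luminescence.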

[19] = qHTS assay to identify small molecule agonists of the estrogen related receptor (ERR) signaling pathway from Tox21 library (AID 1224849; calls by dose curve; also: nearly all actives have a fitted effect of over 15% in size); settings: ERR reporter cell line, ONE-Glo luciferase, 18 h; at 92.4 µM (top of the series) unless noted
Method in brief: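 Quantitative HTS in agonist format: NTP ERR cell line, compounds transferred in DMSO after 6 h plating, 18 h incubation at 37 C, ONE-Glo luminescence endpoint.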
% is scaled to controls: 0 for no effect and ±100 for the full control effect.

NNC(N)=O
inactive: Potency [1] | Potency [2] | Potency [3] | Potency [4] | Potency [5] | Potency [6] | Potency [7] | Potency [8] | Potency [9] | outcome [10] | Potency [11] | Potency [12] | Potency [13] | outcome [14]

c1cncc([C@@H]2CCCCN2)c1
inactive: Potency [1] | Potency [2] | Potency [3] | Potency [4] | Potency [5] | Potency [6] | Potency [7] | Potency [9] | outcome [10] | outcome [15] | Potency [11] | Potency [12] | Potency [13] | outcome [14]

COC(=O)c1ccc(CBr)cc1
inactive: Potency [1] | Potency [2] | Potency [3] | Potency [4] | Potency [5] | Potency [7] | Potency [8] | Potency [9] | outcome [10] | outcome [15] | Potency [11] | Potency [12] | Potency [13] | outcome [14]
active: Potency [6] 31 µM

CC(O)CCl (configuration not stated)
inactive: Potency [1] | Potency [2] | Potency [3] | Potency [4] | Potency [5] | Potency [6] | Potency [7] | Potency [8] | Potency [9] | outcome [10] | outcome [15] | Potency [11] | Potency [12] | Potency [13] | outcome [14]

O=C(Cl)C(Cl)(Cl)Cl
inactive: Potency [1] | Potency [2] | Potency [3] | Potency [4] | Potency [5] | Potency [6] | Potency [7] | Potency [8] | outcome [10] | outcome [15] | Potency [11] | Potency [12] | Potency [13] | outcome [14]

CCOC(=O)Nc1cccc(OC(=O)Nc2ccccc2)c1
inactive: Potency [1] | Potency [3] | Potency [4] | Potency [5] | Potency [7] | Potency [8] | Potency [9] | outcome [10] | outcome [15] | Potency [11] | Potency [12] | Potency [13] | outcome [14]
active: Potency [2] 31.7 µM | Potency [6] 30.6 µM

O=P(O)(O)c1ccccc1
inactive: Potency [1] | Potency [2] | Potency [3] | Potency [4] | Potency [5] | Potency [6] | Potency [7] | Potency [8] | Potency [9] | outcome [10] | Potency [11] | Potency [12] | Potency [13] | outcome [14]

C=CCc1cc(OC)c2c(c1)OCO2
inactive: Potency [1] | Potency [2] | Potency [3] | Potency [4] | Potency [5] | Potency [6] | Potency [7] | Potency [8] | Potency [9] | outcome [10] | outcome [15] | Potency [11] | Potency [12] | outcome [14]

O=C1CC(=O)NC(=O)N1
inactive: Potency [1] | Potency [2] | Potency [3] | Potency [4] | Potency [5] | Potency [6] | Potency [7] | Potency [8] | Potency [9] | outcome [10] | outcome [15] | Potency [11] | Potency [12] | Potency [13] | outcome [14]

CCOC1Oc2ccc(OS(C)(=O)=O)cc2C1(C)C (configuration not stated)
active: Potency [6] 30.4 µM
inactive: Potency [1] | Potency [2] | Potency [3] | Potency [4] | Potency [5] | Potency [7] | Potency [8] | Potency [9] | outcome [10] | outcome [15] | Potency [11] | Potency [12] | outcome [14]

ClCCN1CCCC1
inactive: Potency [1] | Potency [2] | Potency [3] | Potency [4] | Potency [5] | Potency [6] | Potency [7] | Potency [8] | Potency [9] | outcome [10] | outcome [15] | Potency [11] | Potency [12] | Potency [13] | outcome [14]

CC#Cc1cc(C)nc(Nc2ccccc2)n1
active: Potency [2] 39.9 µM | Potency [6] 30.6 µM
inactive: Potency [1] | Potency [3] | Potency [4] | Potency [5] | Potency [7] | Potency [8] | Potency [9] | outcome [10] | outcome [15] | Potency [11] | Potency [12] | outcome [14]

CCC1(c2ccccc2)C(=O)N(COC)C(=O)N(COC)C1=O
inactive: Potency [1] | Potency [2] | Potency [3] | Potency [4] | Potency [5] | Potency [7] | Potency [16] | Potency [17] | Potency [8] | Potency [9] | outcome [10] | outcome [15] | Potency [11] | Potency [18] | activity change, positive = activation [19] 4.72% [at 42.5 µM] | Potency [12] | Potency [13] | outcome [14]

CCNP(=S)(OC)O/C(C)=C/C(=O)OC(C)C (configuration not stated)
active: Potency [6] 27.3 µM
inactive: Potency [1] | Potency [2] | Potency [3] | Potency [4] | Potency [5] | Potency [7] | Potency [9] | outcome [10] | outcome [15] | Potency [11] | Potency [12] | Potency [13] | outcome [14]

CNC(=O)NC(O)C(Cl)(Cl)Cl (configuration not stated)
inactive: Potency [1] | Potency [2] | Potency [3] | Potency [4] | Potency [5] | Potency [6] | Potency [7] | Potency [8] | Potency [9] | outcome [10] | outcome [15] | Potency [11] | Potency [12] | Potency [13] | outcome [14]

CS(=O)(=O)Cl
inactive: Potency [1] | Potency [2] | Potency [3] | Potency [4] | Potency [5] | Potency [6] | Potency [7] | Potency [8] | Potency [9] | outcome [10] | outcome [15] | Potency [11] | Potency [12] | Potency [13] | outcome [14]

C=C(C)[C@H]1CN[C@H](C(=O)O)[C@H]1CC(=O)O
inactive: Potency [1] | Potency [2] | Potency [3] | Potency [4] | Potency [5] | Potency [6] | Potency [7] | Potency [8] | Potency [9] | outcome [10] | Potency [11] | Potency [12] | Potency [13] | outcome [14]

Brc1c(Br)c(Br)c(Br)c(Br)c1Br
inactive: viability change, negative = cytotoxic [1] 3.18% [at 8.39 µM] | activity change, negative = inhibition [2] -3.44% [at 10.5 µM] | viability change, negative = cytotoxic [3] 3.28% [at 8.39 µM] | activity change, negative = cytotoxicity [4] -3.15% [at 8.39 µM] | activity, negative = inhibition [5] -5.81% [at 8.39 µM] | activation [6] -2.38% [at 8.39 µM] | viability change, negative = cytotoxic [7] -4.4% [at 8.39 µM] | activation [8] 1.42% [at 8.39 µM] | activity change, negative = cytotoxicity [9] -35.3% [at 6.97 µM] | activation [15] -0.641% [at 7.01 µM] | activity change, negative = cytotoxicity [11] -1.61% [at 14 µM] | activity change, negative = cytotoxicity [12] -11.6% [at 6.97 µM] | cytotoxicity [14] 20.1% [at 6.97 µM]
